# Screening data as filed in PubChem.
# Hits are enriched below; roughly 6.8% of the tested compounds scored in any of these assays.
# T cruzi growth-1: T. cruzi proliferation inhibition; inhibition, % at 8.34 µM; T. cruzi beta-gal in NIH3T3, GalScreen luminescence, 90 h; AID 624255; hit rate 5.9% among 77,000;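 active means mean inhibition above about 93%, with at least 55% of replicates each passing it, limit read from the data, passing the limit was not always enough; inconclusive means only one of those two conditions holds; inactive means neither condition holds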
# C diff growth: inhibitors of Clostridium difficile growth; Clostridium difficile clinical isolate growth, OD600, 24 h; stronger effect = lower value; growth activity, negative = inhibition, % at 16 µg/mL (by protocol); hit rate 0.25% among 86,000;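 active means mean growth activity at or below -80% and every replicate also at or below -80%; inconclusive means mean at or below -80% but some replicate above -80%; inactive means mean growth activity above -80%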;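 further: 0% = DMSO wells and -100% = levofloxacin 16 µg/mL wells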
# Pf Dd2 inh: P. falciparum Dd2 growth inhibition | SYBR Green, 72 h; stronger effect = lower value | activity change, % at 10 µM | hit rate 2.3% among 94,000; in the data active means activity change below about -80%; inconclusive means no clear call, values can overlap the other calls
# T cruzi growth-2: inhibitors of T. cruzi proliferation | T. cruzi beta-gal in NIH3T3, GalScreen luminescence, 90 h | inhibition, % at 8.35 µM | hit rate 72% among 5,600 | shares compounds with T cruzi growth-1;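 active means mean replicate inhibition above about 95% and at least 55% of replicates individually reaching it, limit read from the data; inconclusive means only one of the two criteria is met; inactive means neither criterion is met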
# T cruzi growth-3: blocks T. cruzi growth in NIH3T3 host cells; inhibition, % at 2.09 µM; shares compounds with T cruzi growth-1; T. cruzi beta-gal in NIH3T3, GalScreen luminescence, 90 h; hit rate 21% among 5,600;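 active means mean inhibition above about 95%, with at least 55% of replicates also reaching it, limit read from the data; inconclusive means meets just one of the two conditions; inactive means meets neither condition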;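 further: plate controls were neutral control median for no effect and positive control median for full effect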
# 3T3 cytotox: cytotoxicity in mouse NIH/3T3 fibroblasts; shares compounds with T cruzi growth-1; NIH/3T3 viability, CellTiter-Glo ATP luminescence, 90 h; cytotoxicity (signal decrease), % at 8.35 µM; hit rate 14% among 5,600; AID 651742;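 active means mean signal decrease across replicates above about 35% based on untreated-well scatter, with enough replicates individually passing, limit read from the data; inconclusive means no rule stated though some were filed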;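 further: 0% = median of neutral control wells and 100% = median of positive control wells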
# NIH3T3 tox 2: cytotoxicity in mouse NIH/3T3 fibroblasts. hit rate 56% among 5,600. inhibition, % at 24.9 µM. shares compounds with T cruzi growth-1. NIH/3T3 viability, CellTiter-Glo ATP luminescence, 90 h;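 active means mean loss of cell viability signal at or above a set limit, and enough replicates individually reaching it; inconclusive means meets only the mean limit or only the replicate share; inactive means meets neither condition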;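 further: 0% = median of neutral control wells and 100% = median of positive control wells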
# The depositor's hits bear a star; ? = inconclusive; . = no result shown.
SMILES,T cruzi growth-1,C diff growth,Pf Dd2 inh,T cruzi growth-2,T cruzi growth-3,3T3 cytotox,NIH3T3 tox 2
COCC(=O)N(C)C[C@H]1Oc2ncc(-c3ccc(C)cc3)cc2C(=O)N([C@H](C)CO)C[C@H]1C,1.5,-0.2,21.3,.,.,.,.
Cc1ccc(S(=O)(=O)N(C)C[C@H]2Oc3ccc(NC(=O)Cc4ccccc4)cc3CC(=O)N([C@@H](C)CO)C[C@@H]2C)cc1,-18.8,-5.3,-24.2,.,.,.,.
COc1ccc(NC(=O)Nc2ccc3c(c2)C(=O)N([C@H](C)CO)C[C@@H](C)[C@@H](CN(C)Cc2ccccc2)OCCCC[C@H](C)O3)cc1,103.0*,14.2,-62.2,107.7*,68.4,-3.3,59.5*
C[C@H]1CN([C@@H](C)CO)C(=O)Cc2cc(NC(=O)CCC(F)(F)F)ccc2O[C@@H]1CN(C)C(=O)Nc1ccc(F)cc1,-20.8,0.8,25.5,.,.,.,.
C[C@@H]1CN([C@@H](C)CO)C(=O)c2cc(C#CC3(O)CCCC3)cnc2O[C@H]1CN(C)C(=O)C1CC1,-5.2,.,17.8,.,.,.,.
C[C@@H]1CN([C@H](C)CO)C(=O)Cc2cc(NC(=O)Cn3cnnn3)ccc2O[C@@H]1CN(C)C(=O)Nc1cccc2ccccc12,10.5,-8.0,1.5,.,.,.,.
CC(C)CC#Cc1ccc2c(c1)O[C@@H](CN(C)Cc1ccncc1)[C@H](C)CN([C@@H](C)CO)S2(=O)=O,132.2*,14.6,-79.8,96.9*,104.8*,26.1,103.3*
COc1ccc(S(=O)(=O)N2CCCCN3[C@H](CO)[C@H](c4ccc(C#CC5CC5)cc4)[C@H]3C2)cc1,100.0*,51.8,-38.5,105.9*,110.6*,53.6*,105.3*
CCCNC(=O)Nc1ccc2c(c1)OC[C@H](C)N(CC1CCCC1)C[C@H](C)[C@@H](OC)CN(C)C2=O,.,-16.0,-50.4,.,.,.,.
CC(C)CC#Cc1ccc2c(c1)O[C@H](CN(C)Cc1cccc(F)c1)[C@H](C)CN([C@H](C)CO)S2(=O)=O,60.4,26.5,-53.8,.,.,.,.
O=C(C[C@@H]1CC[C@@H]2[C@H](COC[C@@H](O)CN2C(=O)Nc2cc(Cl)cc(Cl)c2)O1)N1CCOCC1,24.8,63.3,.,.,.,.,.
COc1ccc(CN(C)C[C@@H]2OCCCC[C@@H](C)Oc3ccc(NC(=O)c4ccccc4)cc3C(=O)N([C@H](C)CO)C[C@H]2C)cc1,106.8*,-3.6,-55.6,91.2,80.2,3.9,80.5*
COc1ccc(C#Cc2cnc3c(c2)C(=O)N([C@@H](C)CO)C[C@H](C)[C@H](CN(C)C(C)=O)O3)cc1,88.5,0.0,-0.6,.,.,.,.
COCC(=O)N1C[C@@H](C)[C@H](OC)CN(C)C(=O)c2cc(NC(=O)c3ccc(F)cc3)ccc2OC[C@H]1C,10.3,-0.3,29.0,.,.,.,.
CCS(=O)(=O)Nc1ccc2c(c1)C(=O)N(C)C[C@@H](OC)[C@@H](C)CN(C(C)=O)[C@H](C)CO2,39.1,2.1,5.2,.,.,.,.
COc1ccc(CN(C)C[C@H]2OCCCC[C@H](C)Oc3ccc(NC(=O)Nc4ccccc4)cc3C(=O)N([C@@H](C)CO)C[C@@H]2C)cc1,106.3,3.9,25.0,.,.,.,.
C[C@@H]1CN([C@@H](C)CO)C(=O)c2cc(C#CC3(O)CCCC3)cnc2O[C@H]1CN(C)Cc1ccccc1,19.5,-1.2,-20.7,.,.,.,.
Cc1ccc(S(=O)(=O)Nc2ccc3c(c2)C(=O)N([C@@H](C)CO)C[C@@H](C)[C@@H](CN(C)S(=O)(=O)c2ccccc2)OCCCC[C@H](C)O3)cc1,97.4*,-4.9,-74.6,102.2*,41.9,-20.1,16.6
COc1ccc(NC(=O)Nc2ccc3c(c2)C(=O)N([C@@H](C)CO)C[C@H](C)[C@@H](CN(C)S(=O)(=O)c2ccc(Cl)cc2)OCCCC[C@@H](C)O3)cc1,106.7*,-3.1,-79.8,108.7*,112.1*,0.7,18.2
CC(C)C#Cc1ccc2c(c1)O[C@H](CN(C)C(=O)Nc1ccccc1)[C@@H](C)CN([C@@H](C)CO)S2(=O)=O,.,9.1,-46.4,.,.,.,.
CCCN(C)C[C@@H]1Oc2cc(C#CC3CCCCC3)ccc2S(=O)(=O)N([C@H](C)CO)C[C@H]1C,78.9,32.4,-20.2,.,.,.,.
CCCN(C)C[C@@H]1Oc2cc(C#Cc3ccccn3)ccc2S(=O)(=O)N([C@@H](C)CO)C[C@@H]1C,52.4,6.1,-77.4,.,.,.,.
COc1ccc(NC(=O)Nc2ccc3c(c2)C(=O)N([C@@H](C)CO)C[C@@H](C)[C@@H](CN(C)S(=O)(=O)c2ccccc2)OCCCC[C@H](C)O3)cc1,10.7,-0.2,-0.1,.,.,.,.
C[C@H](CO)N1C[C@H](C)[C@@H](CN(C)Cc2ccccc2)Oc2ccc(NC(=O)Nc3ccc(C(F)(F)F)cc3)cc2C1=O,29.7,0.6,-20.4,.,.,.,.
C[C@@H]1CN([C@@H](C)CO)C(=O)c2cc(N(C)C)ccc2O[C@H]1CN(C)CC1CCCCC1,101.8*,8.4,5.3,-22.3,-98.8,-16.1,-4.0
SMILES,T cruzi growth-1,C diff growth,Pf Dd2 inh,T cruzi growth-2,T cruzi growth-3,3T3 cytotox,NIH3T3 tox 2
C[C@@H]1CCCCO[C@@H](CN(C)Cc2ccccc2)[C@@H](C)CN([C@H](C)CO)C(=O)c2cc(NC(=O)Nc3ccc4c(c3)OCO4)ccc2O1,43.4,2.4,36.5,.,.,.,.
C[C@@H]1CCCCO[C@@H](CN(C)S(=O)(=O)c2cccs2)[C@@H](C)CN([C@H](C)CO)C(=O)c2cc(NC(=O)Nc3ccc(C(F)(F)F)cc3)ccc2O1,18.4,-4.4,-66.5,.,.,.,.
O=C(c1ccncc1)N1CCCCN2[C@H](CO)[C@H](c3ccc(C#Cc4ccccn4)cc3)[C@@H]2C1,33.1,2.4,-7.2,.,.,.,.
CO[C@@H]1CN(C)C(=O)c2ccc(NS(=O)(=O)c3ccc(F)cc3)cc2OC[C@@H](C)N(C)C[C@H]1C,-18.0,.,6.5,.,.,.,.
C[C@@H]1CCCCO[C@H](CN(C)Cc2ccc3c(c2)OCO3)[C@@H](C)CN([C@@H](C)CO)C(=O)c2cc(NC(=O)Nc3ccc(C(F)(F)F)cc3)ccc2O1,?,-99.7*,-65.9,97.5*,116.0*,117.5*,104.3*
O=C(c1cccc(F)c1)N1CCCCN2[C@H](CO)[C@H](c3ccc(-c4ccc(F)cc4)cc3)[C@@H]2C1,110.6*,38.3,10.8,110.4*,95.5*,23.2,64.8*
C[C@@H]1CN([C@H](C)CO)S(=O)(=O)c2ccc(-c3cccc(C#N)c3)cc2O[C@@H]1CN(C)C(=O)c1ccccc1,77.7,-4.4,-31.2,.,.,.,.
COc1ccc2c3c(n(C)c2c1)[C@H](CO)N(C(=O)C1CC1)CC31CN(C(=O)Nc2cccc(F)c2)C1,.,-3.0,-62.6,.,.,.,.
C[C@H](CO)N1C[C@H](C)[C@H](CN(C)Cc2ccc(-c3ccccc3)cc2)Oc2ncc(C#CCN(C)C)cc2C1=O,84.0,16.0,.,.,.,.,.
C[C@@H]1CN([C@H](C)CO)C(=O)Cc2cc(NC(=O)Nc3cccc4ccccc34)ccc2O[C@@H]1CN(C)Cc1ccc2c(c1)OCO2,102.6*,-0.1,11.1,107.4*,93.2,?,72.1*
CC(C)NC(=O)Nc1ccc2c(c1)C(=O)N([C@@H](C)CO)C[C@H](C)[C@@H](CN(C)S(=O)(=O)c1ccc(Cl)cc1)OCCCC[C@H](C)O2,76.3,-4.1,-71.2,.,.,.,.
